Nrf2 block – blocks Nrf2 signaling. A549 ARE-Fluc reporter, luciferase luminescence, 18-24 h. Potency, µM (doses to about 46 µM), without a hit: top-dose activity change, negative = inhibition, usual class: inhibitors. 360,000 compounds, 2.1% hits. AID 504444; note: % is set by controls: 0 for no effect and ±100 for the full control effect; nearly all actives have a fitted effect of over 60% in size
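In this cell-based qHTS, ARE-driven firefly luciferase in A549 cells reports Nrf2 activity; the luminescent signal after BugLite lysis is the measured value, with a prior CellTiter-Fluor read for cell health.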
ATXN viability – viability counter-screen for ATXN expression inhibitors; Potency, µM (top dose mostly 56.7 µM), hits mostly cytotoxic; 400,000 compounds, 0.49% hits; S2 cells (HEK-293 line with an ATXN2-luciferase reporter) viability, CellTiter-Fluor protease fluorescence, 24 h; note: nearly all actives have a fitted effect of over 40% in size
Nrf2 ARE act – activates Nrf2 signaling; AREc32 ARE-luciferase reporter (MCF7-derived line), luminescence, 24 h; Potency, µM (titrated, usually from 46.1 µM), for inactives: top-dose activation, hits mostly activators; 410,000 compounds, 0.31% hits; note: % of control where 0% means no effect; nearly all actives have a fitted effect of over 65% in size
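ARE activation measured as luciferase luminescence (Steady-Glo, 30 min RT) in AREc32_Fluc cells after 24 hr compound exposure at 37 deg C, 5% CO2; cells seeded overnight at 1000/well in OPTI-MEM, 5% FBS.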
A549 viability – A549 cytotoxicity, counter-screen for Nrf2 inhibitors | 390,000 compounds, 0.16% hits | Potency, µM (doses to about 46 µM), for the others: top-dose activity change, negative = cytotoxicity, most hits filed as inhibitors | A549 ARE-Fluc cells, CellTiter-Fluor viability, 18-24 h | AID 504648; note: % is set by controls: 0 for no effect and ±100 for the full control effect
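A549 ARE_Fluc cells in 5% FBS OPTI-MEM were exposed to compounds in concentration-response for 18-24 h at 37 deg C. Viability was read by CellTiter-Fluor fluorescence (Ex 405/Em 525) after 30 min, before the luciferase read.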
ATXN2 expr inh – reduces ATXN2 reporter expression in HEK-293 cells | Potency, µM (top dose mostly 57 µM), for inactives: top-dose activity change, negative = inhibition, actives largely listed as inhibitors | 360,000 compounds, 0.72% hits | HEK-293 ATXN2-luciferase reporter, luminescence, 24 h | AID 1745845; note: % is set by controls: 0 for no effect and ±100 for the full control effect; nearly all actives have a fitted effect of over 55% in size
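ATXN2-luciferase reporter cells (luciferase flanked by upstream and downstream ATXN2 gene portions) were treated 24 h at 37 °C with compounds at up to 57 uM. SteadyGlo luminescence gave expression; GF-AFC fluorescence gave viability.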
Numbers without * were called inactive; i = inactive; u = inconclusive; x = no result given; [ ] = remark or other dose. Compounds with a hit are over-represented: about 2.9% of the library has one in this group of screens. Calls come from the whole dose curve; as a rule, active = well fitted curve in the direction sought with a large enough effect; inconclusive = small, poorly fitted or top-dose-only effect, or another doubt; inactive = no such curve, though single readings can be large; an effect the other way counts as inactive or inconclusive. Potency is the fitted concentration of half-maximal effect.

SMILES | Nrf2 block | ATXN viability | Nrf2 ARE act | A549 viability | ATXN2 expr inh
Cn1c(SCc2ccc(C#N)cc2)nnc1-c1ccncc1 | 5% | u | 0% | -3% | x
O=C(c1ccc(N2CCCC2=O)cc1)N1CCN(c2ccc(Cl)cc2)CC1 | 18µM* | i | 0% | -9% | 0%
CC1(C)CC(NNCCC#N)=CC(=[N+]2CCCC2)C1 | 13% | i | 0% | -7% | -22%
COc1ccc2cc3c(N)nn(C(=O)Cc4c[nH]c5ccccc45)c3nc2c1 | 16µM* | u | -4% | -2% | x
Clc1ccc(N2CCN(c3ccnc(Cl)n3)CC2)cc1 | 16µM* | i | 0% | -7% | 0%
Cc1nc(C)c(-c2csc(Nc3ccc(N)cc3)n2)s1 | 21µM* | i | 22% | -20% | x
CN(CC(=O)NCc1ccccc1)S(=O)(=O)c1ccc2[nH]c3c(c2c1)CCCC3 | -19% | u | 5% | -4% | u
CCCN(CCC)C(=O)CSc1nc2n[nH]c(C)c2c(=N)n1-c1ccc(OC)cc1 | 18µM* | i | -1% | u | -11%
CC(C)OC(=O)Nc1ccc2c(c1)N(C(=O)CCN1CCN(CCO)CC1)c1ccccc1CC2 | 3% | i | 1% | 0% | -1%
CCN(CC(=O)Nc1ccccc1OC)C(=O)c1ccc(NS(=O)(=O)c2ccc(C(C)=O)cc2)cc1 | -15% | i | 0% | 1% | 0%
CC1=C(C(=O)OCC2CCCCC2)C(c2cccc(F)c2F)CC(=O)N1 (stereo not drawn) | -5% | i | 0% | 1% | 12%
CCn1c(COc2ccccc2C)nnc1SCC(=O)OC | 8% | u | -1% | -2% | 2%
CC(=O)OC[C@H]1O[C@@H](Oc2cc(O)cc3oc(-c4ccc(O)cc4)cc(=O)c23)[C@H](O[C@@H]2O[C@@H](C)[C@H](O)[C@@H](O)[C@H]2O)[C@@H](O)[C@@H]1O | 12% | i | 0% | -7% | 12%
Cc1ccc2nc(-c3cc(-c4ccccc4)no3)cn2c1 | u | i | -1% | 9% | 3.5µM*
CCOC(=O)N1CCN(C(=O)c2cc(COc3ccc4ncccc4c3)on2)CC1 | 18µM* | i | 3% | -13% | u
Cn1cc([C@@H]2C[C@H]3CN(Cc4cccc(Cl)c4)C(=O)[C@]34CCCN24)c(-c2ccccc2)n1 | 21µM* | u | -1% | u | u
CCCSc1cc(NCCOC(=O)CCC)c([N+](=O)[O-])c2nonc12 | -7% | u | 12% | u | -19%
Cc1ccc(NC(=O)COc2ccccc2CNC(C)(C)CC(C)(C)C)cc1 | 15% | 22µM* | -5% | 2% | 25µM*
CCC(C=C[C@@H]1OC(=O)C=C[C@H]1C)=C[C@H](C)CC=CC(C)=C[C@@H](C)C(=O)[C@@H](C)[C@H](O)[C@@H](C)CC(C)=CC(=O)O | x | x | x | x | 0.13µM*
CCOc1ncccc1C(=O)Nc1cc(S(=O)(=O)N2CCCCC2)ccc1Cl | 1% | i | 0% | 2% | 3%
Cc1sc2ncn(CC(=O)NCC(=O)N3CCN(c4ccc(F)cc4)CC3)c(=O)c2c1C | 8.2µM* | i | 0% | -1% | -27%
CN(C)/N=C/C=C1\CC/C(=C\c2ccc(Br)cc2)C1=O | -1% | i | 1% | -4% | 22%
Cc1ccc(CSc2nc3ccc(NC(=O)COc4ccccc4F)cc3s2)cc1 | u | i | 0% | -11% | 6%
O=S(=O)(Nc1cccc2cccnc12)c1ccccc1 | u | u | u | -12% | 8.9µM*
COc1ccc(CCNC(=O)COc2ccc(S(=O)(=O)NCC(C)C)cc2Cl)cc1OC | 21µM* | i | -1% | -15% | -8%
COc1cccc(-c2csc(N3CCN(C(=S)Nc4cccc(Cl)c4)CC3)n2)c1 | 18µM* | u | 5% | -8% | u
COc1ccc(-n2ncc3c(=O)n(CC(=O)N4c5ccccc5CC4C)cnc32)cc1 (stereo not drawn) | 8.2µM* | i | 0% | u | -12%
CC1CC(C)(C)CC2(C1)NC(=O)N(CC(=O)Nc1c(F)cccc1F)C2=O (stereo not drawn) | 4% | i | 0% | -1% | 11%
